Bioassay records deposited in PubChem BioAssay by several laboratories.
AI-2 QS mod – Vibrio harveyi AI-2 quorum sensing modulation. activity change, % at 7.5 µM. Vibrio harveyi JMH597 AI-2 luminescence/OD600 ratio, 9 h; active compounds read low; strain lacks LuxN and CqsS sensors; 0 = neutral-control median. AID 2094. 300,000 tested, 0.4% active; in the data active = activity change below about -75%, passing the limit was not always enough;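 also: luminescence divided by OD600 gain over 9 h not by final OD600 alone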
SUMO Mot1 rescue – blocks SUMOylation pathway, rescuing yeast Mot1-301 growth; S. cerevisiae Mot1-301 growth rescue, ATP luminescence, 38.5C; percent above DMSO median, 100 means doubled; growth rescue, % at 18.8 µM; 320,000 tested, 1% active; AID 2716;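 active = every valid replicate shows activation above 250% relative to neutral control wells; inactive = the rest, any valid replicate at or below 250%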;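 also: OY570 slx delta 5 strain wells were the positive control but not used for scaling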
V-ATPase pHluor – alters yeast V-ATPase proton transport; S. cerevisiae, pHLuorin cytosolic pH fluorescence; response, % at 10 µM; 350,000 tested, 0.37% active; in the data active = response mostly above about 7.3%, no sharp cut-off; inactive = mostly below about 5.4%; also: actives read high
ATG4B inh – ATG4B (human) cysteine protease inhibition; Q9Y4P1; ATG4B cleavage of LC3-PLA2, NBD-HPC fluorescence, 1 h; inhibition, % at 8.33 µM; 340,000 tested, 0.51% active; AID 504462; in the data active = inhibition above about 40%
Target sequence (Q9Y4P1 whole entry, looked up): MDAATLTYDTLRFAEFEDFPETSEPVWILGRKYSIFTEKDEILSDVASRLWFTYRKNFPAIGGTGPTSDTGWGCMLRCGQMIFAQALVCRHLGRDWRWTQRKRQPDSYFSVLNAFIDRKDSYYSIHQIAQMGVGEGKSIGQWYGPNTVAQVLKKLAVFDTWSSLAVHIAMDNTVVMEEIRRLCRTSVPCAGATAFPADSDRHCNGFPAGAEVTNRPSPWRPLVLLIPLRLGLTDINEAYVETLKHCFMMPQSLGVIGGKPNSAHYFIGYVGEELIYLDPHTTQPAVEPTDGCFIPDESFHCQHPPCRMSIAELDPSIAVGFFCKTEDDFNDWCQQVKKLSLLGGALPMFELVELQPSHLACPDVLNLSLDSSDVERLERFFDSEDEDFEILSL
Efflux pump mplx – antifungal efflux pump inhibition, Nile Red retention. S. cerevisiae Candida pump triplex. inhibition, % at 10 µM. 330,000 tested, 0.44% active;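 active = plate passing quality check with inhibition over a set limit, or well fluorescence over plate mean plus 4 SD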;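 also: Nile Red retained in pooled yeast measured as flow cytometry median fluorescence; 0% = buffer negative control and 100% = Enniatin B positive control; higher means more Nile Red kept so more efflux inhibition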
Yeast Mot1 SUMO – yeast SUMO pathway inhibition in dose response | shares compounds with SUMO Mot1 rescue | S. cerevisiae Mot1-301 galactose growth, ATP luminescence, 24 h; -100 = growth of slx-deleted rescue strain | growth activity, percent, % at 42 µM | 2,300 tested, under 10 active | AID 493004;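 active = Signal drops as the depositor expects, and the fitted half-maximal dose is no more than ten times the top valid tested dose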;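 also: more negative values mean stronger growth rescue toward the control strain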
* hit, by the source's call; . = not tested or not shown. Shown are actives, neighbours in structure and some others; about 2.5% of the full set was active somewhere.

SMILES	AI-2 QS mod	SUMO Mot1 rescue	V-ATPase pHluor	ATG4B inh	Efflux pump mplx	Yeast Mot1 SUMO
O=C(NC1CCCCC1)C(c1cccs1)N(C(=O)c1ccccn1)c1ccccc1 (stereo not given)	20	1	-3	-16	0	.
CC(C)OC(=O)c1ccc(N)cc1	-9	-20	1	-6	0	.
CCCCC(=O)Nc1cc(OC)c(NC(=O)C2CCCCC2)cc1OC	24	711*	6	-1	0	0
CC(C)(C)NC(=O)CC1C(=O)NCCN1Cc1c(F)cccc1Cl (stereo not given)	9	836*	-1	2	0	1
O=C(COC(=O)C1COc2ccccc2O1)NC1CCS(=O)(=O)C1 (stereo not given)	8	473*	-1	6	0	0
COc1ccccc1CNc1ncnc2nc[nH]c12	20	671*	3	-3	0	0
Cc1ccc(C(=O)COC(=O)c2cccc([N+](=O)[O-])c2)s1	.	3	1	16	0	.
NC(=O)c1ccccc1NC(=O)c1ccc2c(c1)OCO2	22	700*	1	2	0	-1
O=[N+]([O-])c1cc(S(=O)(=O)NCCN2CCOCC2)ccc1Cl	13	67	0	-12	0	.
